DT40 TDP1 no CPT – qHTS for Inhibitors of human tyrosyl-DNA phosphodiesterase 1 (TDP1): qHTS in cells in absence of CPT; DT40 Tdp1-/- hTDP1 cells, no CPT, ATP luminescence, 48 h; Potency, µM (titrated, usually from 46.2 µM), for the others: top-dose activity change, negative = growth inhibition, actives largely listed as inhibitors; 420,000 tested, 15% active; AID 686978, 2013; note: potency is the fitted concentration of half-maximal effect; nearly all actives have a fitted effect of over 55% in size
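A cellular qHTS used chicken DT40 cells lacking endogenous Tdp1 but carrying stably transfected human TDP1. Compounds were applied without camptothecin, and cell growth kinetics were judged by ATP-dependent luminescence after ≥48 hr.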
Giardia kill – Giardia lamblia killing; Giardia lamblia trophozoite viability; activity change, % at 7.66 µM, hits read low; 340,000 tested, 0.15% active; AID 540267; in the data active = activity change below about -80%; inconclusive = between about -30% and that limit;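 note: parasites exposed to compound for two days anaerobically before the ATP read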
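Luminescent ATP signal served as the viability read-out, measured 15-30 min after adding ATP detection reagent to trophozoites that had been incubated with compounds for 48 hrs at 37 deg C anaerobically at 100 cells/well.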
DT40 TDP1 CPT – DT40-hTDP1 cell growth loss with CPT. Potency, µM (titrated, usually from 46.2 µM), without a hit: top-dose activity change, negative = growth inhibition, usual class: inhibitors. chicken DT40 Tdp1-/-;hTDP1 cells + 20 nM CPT, ATP luminescence, 48 h. 420,000 tested, 12% active; note: potency is the fitted concentration of half-maximal effect; nearly all actives have a fitted effect of over 55% in size
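Cell growth measured by CellTiter-Glo luminescence after a minimum 48 h, 37 C compound exposure with 20 nM CPT in Tdp1-knockout DT40 cells stably expressing hTDP1, seeded 400/well; qHTS titration format.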
TDP1 inh – TDP1 (human) enzyme inhibition | AID 485290 | Potency, µM (series often up to 130 µM), without a hit: at the highest dose activity change, negative = inhibition, usual class: inhibitors | 350,000 tested, 0.28% active | recombinant TDP1, AlphaScreen DNA substrate cleavage; note: potency is the fitted concentration of half-maximal effect; nearly all actives have a fitted effect of over 40% in size
Target sequence (Q9NUW8 whole entry, looked up): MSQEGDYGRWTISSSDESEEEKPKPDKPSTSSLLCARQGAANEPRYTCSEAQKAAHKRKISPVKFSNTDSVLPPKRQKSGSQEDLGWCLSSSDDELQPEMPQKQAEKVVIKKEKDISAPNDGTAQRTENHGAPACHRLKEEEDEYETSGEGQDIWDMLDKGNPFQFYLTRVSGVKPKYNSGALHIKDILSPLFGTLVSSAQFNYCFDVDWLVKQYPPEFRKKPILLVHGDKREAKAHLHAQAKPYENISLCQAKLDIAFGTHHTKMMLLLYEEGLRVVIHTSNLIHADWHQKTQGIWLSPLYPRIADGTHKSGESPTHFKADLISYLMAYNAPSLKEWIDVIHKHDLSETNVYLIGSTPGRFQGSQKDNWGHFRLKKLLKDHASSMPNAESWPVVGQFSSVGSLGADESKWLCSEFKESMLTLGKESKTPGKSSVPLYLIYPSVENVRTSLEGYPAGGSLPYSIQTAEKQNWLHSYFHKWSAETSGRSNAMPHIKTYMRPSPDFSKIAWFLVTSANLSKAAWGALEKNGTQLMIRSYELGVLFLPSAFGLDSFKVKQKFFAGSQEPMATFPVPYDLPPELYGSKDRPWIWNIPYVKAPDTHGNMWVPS
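Enzyme-compound mixtures sat 15 min at room temperature, followed by a 5 min reaction with 15 nM final substrate and 10 min with AlphaScreen beads. Recombinant human Tdp1 was used at 1 nM final.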
ELG1 DNA repair – inhibitors of ELG1-dependent DNA repair in HEK293T cells; HEK293T ELG1-luciferase reporter, luminescence, 16 h; DNA damage induced by 5-fluorouridine; Potency, µM (highest dose often 46.1 µM), for the others: at the highest dose activity change, negative = inhibition, usual class: inhibitors; 330,000 tested, 2.3% active; note: potency is the fitted concentration of half-maximal effect; nearly all actives have a fitted effect of over 55% in size
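Step one: seed 2,000 cells per well. Step two: pin-transfer compound or DMSO alongside 5-fluorouridine. Step three: incubate 16 hr, 37 °C, 5% CO2. Step four: add ONE-Glo, wait 30 min, read luminescence.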
IL-1B inflam inh – blocks inflammasome-driven IL-1 beta release; THP-1 LPS/ATP IL-1B secretion, AlphaLISA, 16 h; hits give low values; activity change, % at 57.5 µM; 360,000 tested, 4.7% active; AID 743279; in the data active = activity change below about -50%; inconclusive = mostly about -30% to -49%
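THP-1 cells pretreated 1 hr with compounds (up to 57.5 uM final), then stimulated with LPS (250 ng/mL final) plus ATP (1.25 mM final); secreted IL-1B measured by AlphaLISA after 16 hr, decreased signal indicating inhibition.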
Starred values were filed as active, the others as inactive; ? = inconclusive; · = not tested or not shown; [ ] = dose if it differs, or a comment. An excerpt weighted towards active compounds, which were near 19% of everything screened. Unless noted, calls come from the whole dose curve; as a rule, active = well fitted curve in the direction sought with a large enough effect; inconclusive = small, poorly fitted or top-dose-only effect, or another doubt; inactive = no such curve, though single readings can be large; an effect the other way counts as inactive or inconclusive. % is set by controls: 0 for no effect and ±100 for the full control effect.

SMILES | DT40 TDP1 no CPT | Giardia kill | DT40 TDP1 CPT | TDP1 inh | ELG1 DNA repair | IL-1B inflam inh
Cc1nn(C)cc1C(C(=O)NC1CCCCC1)N(C(=O)Cc1cccs1)c1ccc(Cl)cc1 (stereo not given) | 6.5µM* | 28 | 2.9µM* | 3% | -28% | 1
CCN(CC)c1cc(C)nc2nc(-c3ccc(C)cc3)nn12 | ? | · | ? | 7% | · | ·
C/C=C/c1ccc(OCCCN2C(=O)NC(C)(C)C2=O)c(OC)c1 | -25% | -1 | -24% | 1% | 23% | 0
C#CCCc1ccccc1/C=[N+](/C)[O-] | ? | -7 | 23µM* | 3% | ? | 49
COc1cc(OC)c(/C=C2\SC(=O)N(CC(=O)Nc3ccccc3F)C2=O)c(OC)c1 | 21µM* | 1 | ? | · | -5% | -7
COc1ccccc1N(C)S(=O)(=O)c1ccc(C(=O)OCC(N)=O)cc1 | -30% | ? | 18% | 0% | 1% | 15
COc1ccc(NC(=O)Nc2ccccc2C(N)=O)cc1OC | -5% | 3 | 0% | -2% | · | 0
COc1cc2c(cc1OC)n(CC(=O)c1ccc(F)cc1)c(=O)n1nc(CCn3nc(C)cc3C)nc21 | -17% | · | ? | -3% | · | ·
COCCN1C=C2C(=O)C(C)(OC(=O)CCc3ccccc3)C(=O)C=C2C=C1c1ccc(C#N)cc1 (stereo not given) | -26% | -2 | ? | 7%[21 µM] | -3% | 24
CC(OC(=O)C1CC1C)C(=O)Nc1ccc(Cl)cn1 (stereo not given) | -4% | -8 | -1% | -7% | 14% | -9
CCOC(=O)N1CCN(C(=O)c2ccccc2-c2ccccc2)CC1 | 3.3µM* | 3 | 3.7µM* | 3% | ? | 27
CCn1c(=O)c(C(=O)CN(C)CC(=O)Nc2ccccc2Br)c(N)n(Cc2ccccc2)c1=O | 18µM* | -25 | 21µM* | -5% | ? | 4
Clc1ccc2c(NCCNC3CCCCC3)ccnc2c1 | 15µM* | -9 | 16µM* | · | · | -95*
Cc1cc(=O)oc2cc(OCC(=O)N3CC(=O)Nc4ccccc43)c(Cl)cc12 | -6% | -3 | -6% | -3% | -7% | 10
CCN(CC)c1ccc(C=Nc2ccc(N(C)C)cc2)c(O)c1 | 16µM* | -5 | ? | 12% | ? | -21
Cc1ccc(CN=c2c([N+](=O)[O-])nn(-c3cccc(Cl)c3)n2O)cc1 | ? | ? | ? | 10% | -26% | ?
CCOC(=O)C1(CCOc2ccccc2)CCN(Cc2ccccc2O)CC1 | ? | -17 | ? | · | · | 6
N#CC(C#N)=Cc1cnc(N2CCN(c3ccccc3)CC2)s1 | -4% | -1 | 4% | · | ? | -8
NS(=O)(=O)c1ccc(NC(=O)COC(=O)c2ncc(Cl)c(Cl)c2Cl)cc1 | -16% | -3 | -14% | 1% | 7% | -62*
CCOC(=O)c1ccc(NC(=O)CN(Cc2ccc(C)cc2)S(=O)(=O)c2ccc(C)cc2)cc1 | 13µM* | · | 13µM* | 3%[2.28 µM] | · | ·
O=C(Nc1ccc(NC(=O)c2cc([N+](=O)[O-])ccc2N2CCOCC2)cc1)c1cccs1 | ? | 18 | ? | -3% | -15% | ?
Cc1cccc(-c2nc(CSCC(=O)N3CCN(c4cccc(C)c4C)CC3)c(C)o2)c1 | ? | · | 18µM* | 6% | · | ·
CC1CN(C(=S)SCC(=O)c2ccc([N+](=O)[O-])cc2)CC(C)O1 (stereo not given) | 5.2µM* | -9 | 2.6µM* | · | 0% | -23
C=CCC[C@H](Cc1ccc(F)cc1)C(=O)OC[C@@H]1CCCN1C(=O)[C@@H](CC=C)CC(=O)NCCO | 21µM* | 6 | ? | 1% | -1% | 6
CN1c2ccccc2C(C)(C)C12CCCC(=O)N2 (stereo not given) | ? | 4 | 29µM* | 9% | 8% | 18
SMILES | DT40 TDP1 no CPT | Giardia kill | DT40 TDP1 CPT | TDP1 inh | ELG1 DNA repair | IL-1B inflam inh
COc1ccc(CCCNC(=O)C2CCC(=O)N(CC3CCCCC3)C2)cc1 (stereo not given) | 18µM* | -1 | 16µM* | · | 20% | -6
Cc1cc(C)cc(NC(=O)Cn2c(=O)oc3cc(S(=O)(=O)N4CCCC4)ccc32)c1 | 21µM* | · | ? | 3% | · | ·
O=C(O)c1cc(O)c2c(c1)[C@@H]([C@H]1c3cc(C(=O)O)cc(O)c3C(=O)c3c(O[C@@H]4O[C@H](CO)[C@@H](O)[C@H](O)[C@H]4O)cccc31)c1cccc(OC3O[C@H](CO)[C@@H](O)[C@H](O)[C@H]3O)c1C2=O (stereo not given in full) | ? | -24 | ? | · | -9% | -3
O=S(=O)(NCC1CCN(c2ccc(S(=O)(=O)N3CCOCC3)cc2)CC1)c1ccccc1 | ? | -20 | -22% | 6% | 6% | -13
COC(=O)C1=CN(c2ccccc2OC)C(N)=C(C#N)C1c1cccc([N+](=O)[O-])c1 (stereo not given) | 1.3µM* | · | 0.82µM* | · | · | 55
CCCCSc1nnc(CNC(=O)C23CC4CC(CC(C4)C2)C3)n1Cc1ccccc1 | 15µM* | 3 | 16µM* | 1% | -10% | ?
O=C(COc1ccc(Cl)cc1Br)NCC(c1ccco1)N1CCCC1 (stereo not given) | 18µM* | 7 | ? | 5% | ? | -3
CC1CCCN1c1ccnc2cc(Cl)ccc12 (stereo not given) | 16µM* | 16 | 29µM* | · | · | -1
C=CCOc1nc2c(c(=O)n(C)c(=O)n2C)n1Cc1ccc(Cl)cc1 | 15µM* | -16 | 16µM* | -2% | ? | -12
CN(CCC(=O)Nc1ccc(Br)cc1)Cc1ccccc1 | ? | 3 | ? | 2% | 7% | -62*
CCNc1nc(C#N)nc2c1ncn2-c1cccc(Cl)c1 | · | · | · | -1% | · | ·
Cc1cc(C)c(NC(=O)CSc2nc(=O)n(Cc3ccco3)c3c2CCC3)c(C)c1 | ? | · | ? | 3% | · | ·
OC(CNCc1ccc(Cl)cc1)COc1ccccc1 (stereo not given) | ? | -3 | ? | · | 6% | -7
N=C(N)Sc1nc(N2CCCCC2)nc(N2CCCCC2)n1 | 13% | -7 | 13% | 5% | 5% | 14
O=C1C2C3C=CC(CNS(=O)(=O)c4ccccc4)(O3)C2C(=O)N1c1ccc(Cl)cc1 (stereo not given) | ? | 2 | 26µM* | 8% | 1% | 6
O=C1NC(Cc2ccccc2)c2nc3ccc(Cl)cc3c(=O)n2-c2ncccc21 (stereo not given) | 21µM* | · | ? | · | · | -6
COc1cc2c(=O)n(CCc3ccccc3)c(=O)n(CC(=O)Nc3ccccc3)c2cc1OC | -14% | · | -14% | 2% | · | ·
Cc1cc(C(C)(C)C)cc(C)c1CCNC(=O)c1ccc[n+]([O-])c1 | ? | ? | -23% | -1% | ? | -5
O=S(=O)(Nc1ccc(C(F)(F)F)cc1)c1ccc2c(c1)OCCO2 | · | · | · | 2% | · | ·
CS(=O)CC(O)(c1ccc(F)cc1)C1CC1 (stereo not given) | -21% | · | -7% | · | · | 12
Cc1ccc2[nH]c3c(=O)n(CC(=O)N(C)c4cc(Cl)ccc4C)ncc3c2c1 | 15µM* | · | 18µM* | -2% | · | ·
CCOc1ccc(C2c3c(oc4ccc(C)cc4c3=O)C(=O)N2c2nc(C)c(C)s2)cc1OC (stereo not given) | 7.3µM* | · | ? | 3% | · | ·
Clc1ccc(OCc2nn3c(C4CCCCC4)nnc3s2)c(Cl)c1 | ? | 8 | -15% | 4% | 0% | -3
